High-throughput results as filed in PubChem BioAssay.
Compounds with a hit are over-represented: about 32% of the library has one in this group of screens.
PostGolgi yeast: growth inhibition of a yeast mutant, post-Golgi transport screen. post-Golgi transport phenotypic cell assay. inhibition, % at 10 µM. actives 0.9% (n = 98,000). AID 739;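 also: yeast cells grown in 1536-well plates; yeast grown about 18 h at 30C before absorbance read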
PostGolgi ctrl: growth of the yeast control strain, post-Golgi counter-screen | AID 738 | actives 5% (n = 98,000) | efflux-deficient yeast background strain, growth absorbance A615, 16 h | inhibition, % at 10 µM
CYP2C19 act: increases human CYP2C19 enzyme activity; activation factor at 5 µM; recombinant CYP2C19, luciferin-H EGE luminescence; hits give high values; 0 = fully inhibited enzyme, 1 = untreated enzyme; 96,000 tested, under 10 active; P33261;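 active = activation factor of at least 2 at 5 µM in the primary screen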;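 also: 0 = wells with 2.5 mM tranylcypromine and 1 = vehicle-only wells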
Target sequence (P33261 whole entry, looked up): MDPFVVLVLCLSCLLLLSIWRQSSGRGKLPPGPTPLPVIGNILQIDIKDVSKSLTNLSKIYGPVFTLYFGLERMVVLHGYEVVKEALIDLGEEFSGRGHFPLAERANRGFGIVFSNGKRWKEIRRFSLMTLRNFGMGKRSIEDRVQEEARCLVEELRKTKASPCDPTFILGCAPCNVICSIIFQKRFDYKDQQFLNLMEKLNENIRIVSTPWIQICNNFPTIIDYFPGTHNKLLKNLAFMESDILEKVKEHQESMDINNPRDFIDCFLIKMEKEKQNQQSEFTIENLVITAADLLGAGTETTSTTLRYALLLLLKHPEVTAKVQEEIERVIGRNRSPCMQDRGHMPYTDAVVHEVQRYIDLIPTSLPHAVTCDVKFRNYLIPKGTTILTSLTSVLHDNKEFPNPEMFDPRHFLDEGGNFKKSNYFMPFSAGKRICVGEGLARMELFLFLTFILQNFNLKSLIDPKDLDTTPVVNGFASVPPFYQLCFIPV
CYP2C9 act: increases human cytochrome P450 2C9 activity. recombinant CYP2C9, luciferin-H conversion, luminescence; hits give high values; factor 1 = untreated enzyme, 0 = blocked. activation factor at 5 µM. AID 1024. actives 1.4% (n = 96,000);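 active = activation factor of 2 or more for CYP2C9 at a 5 µM dose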;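 also: 0 = sulfaphenazole-blocked wells and 1 = vehicle-only wells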
CYP2C9 inhib: blocks human cytochrome P450 2C9; P11712; inhibition, % at 5 µM; actives 20% (n = 96,000); CYP2C9 Supersomes, luciferin-H conversion, luminescence;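 active = blocking of liver enzyme CYP2C9 beyond about 50% at 5 µM, limit read from the data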
CYP2C19 inh: inhibitors of human CYP2C19; actives 21% (n = 96,000); inhibition, % at 5 µM; CYP2C19 Supersomes, luciferin-H EGE luminescence, 30 min; AID 778; P33261;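 active = CYP2C19 inhibition above a set limit at 5 µM in the primary screen, cut at about 50% in these data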;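 also: plate controls were negative control wells for no effect and 2.5 mM tranylcypromine positive control for full effect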
An asterisk follows results filed as active; · = not tested or not shown. Rule as the data show it, unless noted: active = inhibition above about 30%; inactive = the rest.

SMILES	PostGolgi yeast	PostGolgi ctrl	CYP2C19 act	CYP2C9 act	CYP2C9 inhib	CYP2C19 inh
Cc1nc2ccccc2cc1OCc1ccc(Cl)cc1	2	36*	1	0.8	25	1
CSc1cccc(NC(=O)Nc2ccccc2)c1	-4	48*	0.6	0.7	28	44
COc1cc(NS(C)(=O)=O)c(OC)cc1NC(=O)c1ccccc1	2	8	1.1	2.5*	-145	-9
Cc1ccc(C(=O)/C=C/Nc2ccccc2C(N)=O)cc1	-6	1	0.7	1	-2	26
O=C1OC(Nc2ccc(Br)cn2)c2ccccc21 (configuration not stated)	7	-4	1	0.9	6	1
Cc1cc(C)c2c(N)c(S(=O)c3ccc(C(C)(C)C)cc3)sc2n1 (configuration not stated)	-2	13	0.4	0.5	47	61*
Cc1nn(CCc2n[nH]c(=S)n2-c2cccc(Cl)c2)c(C)c1[N+](=O)[O-]	0	0	0.4	0.8	22	57*
Cc1ccccc1NC(=O)CSC1=C(C#N)C(c2ccsc2)CC(=O)N1 (configuration not stated)	6	1	0.7	1.4	-45	27
CSc1ccc(-c2nnn(CC(=O)NCc3ccccc3)n2)cc1	16	9	0.7	0.7	33	34
CCn1c(SCC(=O)NC(=O)NCc2ccco2)nnc1-c1cccs1	1	4	0.6	0.8	18	36
COC(=O)c1c(NC(=O)CN2CCN(Cc3ccc4c(c3)OCO4)CC2)sc(C)c1C	-10	15	0.5	0.3	71*	50*
CC1=C(C(=O)Nc2ccccc2)C(c2sccc2C)n2nnnc2N1 (configuration not stated)	-7	4	0.8	1	2	21
CCn1nnnc1SCC(=O)N1c2ccccc2CCc2ccccc21	-3	-7	0.1	0.3	71*	91*
COc1cccc(/C(O)=C2/C(=O)C(=O)N(CCN(C)C)C2c2ccc(Br)cc2)c1 (configuration not stated)	-6	4	1	1.1	-5	-2
Fc1ccccc1COc1ccc(/C=N/n2cnnc2)cc1	-15	1	0	0.1	95*	97*
COC(=O)C(O)(CC(=O)Nc1ccc(C)c(F)c1)C(F)(F)F (configuration not stated)	1	6	0.9	0.8	22	11
CC1CC(NC(=O)CCn2c(=O)oc3ccccc32)CC(C)(C)C1 (configuration not stated)	1	9	0.8	0.9	12	20
CCc1ccc(OCC(=O)N/N=C2\CC(=O)c3ccccc32)cc1	4	-1	0.2	0.6	44	82*
CCc1nnc(NC(=O)CSc2nc3ccccc3s2)s1	5	17	0.8	0.4	58*	19
CCC(C)c1ccc(Nc2ncccc2C#N)cc1 (configuration not stated)	-11	0	0.9	0.8	24	8
CC(=O)N1C2CCCCC2S[C@H]2CCCCC21 (some centres not stated)	-6	0	1	0.7	31	0
COc1ccc(-c2nc(-c3ccccc3)nc(Cl)c2C#N)cc1	-4	12	0.9	0.7	25	7
O=C1c2cnc3nc(SCc4ccccc4)nn3c2CC2c3ccccc3CCN12 (configuration not stated)	68*	96*	1.1	0.8	17	-9
CSc1nnc(-c2ccc(S(=O)(=O)N3CCOCC3)cc2)n1CC1CCCO1 (configuration not stated)	-4	28	0.8	0.8	24	16
COc1cccc(C2CC(c3ccccc3)Nc3ncnn32)c1 (configuration not stated)	15	4	0.1	0.6	44	95*
CCCCNC(=O)Nc1c(C(=O)OC)[nH]c2ccc(C)cc12	1	-2	0.7	0.8	17	31
O=C(O)C1(c2cccc(Cl)c2)CCC1	6	9	1	0.9	8	-1
COC(=O)Nc1ccc(NC(C)=O)cc1	-11	-5	1.1	1.1	-9	-12
